# Shown are actives, neighbours in structure and some others; about 3.5% of the full set was active somewhere.
# Mtb hypoxia rep = reduces hypoxia-regulated biosensor signal in M. tuberculosis; M. tuberculosis hypoxia-regulated fluorescent reporter, fluorescence; fluorescence inhibition, % (concentration not given with the values); 300,000 compounds, 0.1% hits; in the data active means fluorescence inhibition mostly above about 23%, no sharp cut-off; inactive means mostly below about 17%
# FadD28 binding = inhibitors of Mycobacterium tuberculosis FadD28 bisubstrate binding; FadD28 bisubstrate probe binding, fluorescence polarization; inhibition, % at 12.5 µM; 360,000 compounds, 0.22% hits; in the data active means inhibition above about 8.5%, passing the limit was not always enough; inconclusive means no clear call, values can overlap the other calls
# UGM FP inh = blocks M. tuberculosis UGM enzyme | P9WIQ1 | purified UGM, fluorescence polarization probe displacement | AID 504406 | 320,000 compounds, 0.06% hits | inhibition, % at 10 µM; in the data active means inhibition above about 10%, passing the limit was not always enough; inconclusive means no clear call, values can overlap the other calls
# Target sequence (P9WIQ1 whole entry, looked up): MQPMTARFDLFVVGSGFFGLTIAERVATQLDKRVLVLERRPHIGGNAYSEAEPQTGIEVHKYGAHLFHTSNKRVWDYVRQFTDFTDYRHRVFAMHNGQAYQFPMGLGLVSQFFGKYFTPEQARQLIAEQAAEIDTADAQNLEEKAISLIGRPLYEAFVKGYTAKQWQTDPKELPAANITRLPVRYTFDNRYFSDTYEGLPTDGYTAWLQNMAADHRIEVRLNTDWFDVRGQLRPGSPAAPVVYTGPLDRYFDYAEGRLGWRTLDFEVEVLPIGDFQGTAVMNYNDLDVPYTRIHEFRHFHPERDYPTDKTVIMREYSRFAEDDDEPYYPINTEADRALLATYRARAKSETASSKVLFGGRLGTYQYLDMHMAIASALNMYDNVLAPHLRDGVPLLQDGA
# FBA Mtb inh = Mtb fructose-bisphosphate aldolase inhibition. P9WQA3. purified M. tuberculosis FBA, fluorescence read-out. inhibition, % at 1 µM. 360,000 compounds, 2.3% hits. AID 588726; in the data active means inhibition above about 27%
# GDH-TPI counter = inhibits GDH-TPI coupling enzymes, artifact for Mtb FBA screen. GDH-TPI coupled enzyme counterscreen, NADH absorbance. inhibition, % at 4.8 µM. 360,000 compounds, 1.2% hits; in the data active means inhibition above about 30%
# Rv3671c inh = Rv3671c (M. tuberculosis) protease inhibition; AID 2606; inhibition, % at 5.96 µM; P9WHR9; 320,000 compounds, 0.048% hits; in the data active means inhibition above about 38%;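 further: extracellular domain of Rv3671c used as enzyme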
# Numbers stand for hits; n = inactive; u = inconclusive; x = no result given; + = active, no number.
SMILES,Mtb hypoxia rep,FadD28 binding,UGM FP inh,FBA Mtb inh,GDH-TPI counter,Rv3671c inh
CN1C(=O)S/C(=C/c2cccnc2)C1=O,n,n,n,n,32,n
Cn1nc(C(C)(C)C)cc1C(=O)Nc1nc2c(s1)C(=O)CC(C)(C)C2,n,n,n,n,40,n
CCCCOc1ccc(C=NNC(=S)Nc2cccc(C)c2C)cc1,n,x,x,x,x,x
ClCCN(CCCl)c1ccc(C=NNc2ncccn2)cc1,n,n,x,n,57.3,x
Nc1nc(SCC(=O)N2N=C3/C(=C\c4ccco4)CCCC3C2c2ccco2)n[nH]1 (stereo not given),n,n,x,n,32.6,x
Cc1cccc(C2NC(=O)c3ccccc3N2)c1 (stereo not given),x,n,x,n,n,x
N#CC(C#N)=C1CCCc2sccc21,x,n,x,n,33,x
COc1cc(C=NNC(=O)c2nc3ccccn3c2C)cc(OC)c1O,n,x,x,x,x,x
O=c1oc(-c2ccc(O)c(O)c2)cc2cccc(O)c12,x,n,x,n,n,n
CN(C)CCCN1C(=O)c2cc3ccccc3cc2C1=O,n,n,n,n,n,n
CN(C)C=Nc1nc2nccc(-c3ccc(F)cc3)n2n1,n,x,x,x,x,x
CCOC(=O)C(/C=C(\C#N)C(=O)OCC)=C(/N)N1CCN(c2ccc(Cl)cc2)CC1,n,n,n,n,59,n
O=c1c2ccccc2nc(/C=C/c2ccc(Br)cc2)n1CCO,n,n,n,n,35,n
Cc1cccc(C2C3C(=O)N(Cc4ccccc4)C(=O)C3[C@]3(Cc4ccccc4)C(=O)N(c4ccccc4)C(=O)N23)c1 (stereo not given in full),n,x,x,x,x,x
CCN(CC)c1ccc2nc3c4ccccc4c(=O)cc-3oc2c1,n,x,n,x,x,x
COc1cccc(Nc2nc3ccccc3nc2NS(=O)(=O)c2cccs2)c1,n,n,n,n,37,n
Cc1ccc(S(=O)(=O)c2c(N)n(Cc3ccco3)c3nc4ccccc4nc23)cc1C,n,n,n,91,40,n
CN1/C(=C/C(=O)COC(=O)C2COc3ccccc3O2)C(C)(C)c2ccccc21 (stereo not given),n,n,x,n,31.6,x
COc1cc(/C=N/NC(=O)c2ccccc2NS(=O)(=O)c2cccs2)ccc1O,x,n,x,n,36,x
CN1CC2C(c3ccc(C(F)(F)F)cc3)C3(c4cccnc4)CC2(C3)C1c1ccccc1 (stereo not given),n,x,x,x,x,x
COc1ccc(CN2CCc3cc(OC)c(OC)cc3C2)cc1O,x,n,n,n,n,n
CC1(C)CC(N2CCN(c3ccccc3)CC2)=CC(=[N+]2CCCC2)C1,n,n,n,n,45,n
O=C(O)CN1C(=O)S/C(=C\c2cccnc2)C1=O,n,n,n,n,n,n
COc1ccc(C=NNC(=O)c2ccoc2C)cc1O,n,x,x,x,x,x
CN1/C(=C\C(=O)COC(=O)CN2C(=O)C3CC=CCC3C2=O)C(C)(C)c2ccccc21 (stereo not given),n,n,n,n,36.8,n
SMILES,Mtb hypoxia rep,FadD28 binding,UGM FP inh,FBA Mtb inh,GDH-TPI counter,Rv3671c inh
Cc1cccc(C(=O)NNC(=O)c2ccc(NS(=O)(=O)c3cccs3)cc2)c1C,n,13,n,n,n,n
CCOc1cccc(C2C(C(=O)c3ccc(C)o3)=C(O)C(=O)N2c2nccs2)c1 (stereo not given),x,n,16,n,n,n
COc1ccc(/C=C/C(=O)NC(=S)Nc2ccc(S(=O)(=O)Nc3nccnc3OC)cc2)cc1,n,n,x,n,49,n
C=C(C)CN(CC)C(=O)CN1C(=O)NC2(CCc3ccccc32)C1=O (stereo not given),n,n,n,n,n,n
CC(=O)COc1ccc2c(C)c(-c3ccccc3)c(=O)oc2c1,n,n,n,n,n,n
CCc1nn(CC(=O)NCCN2CCOCC2)c(=O)c2cc3c(OC)cccc3n12,n,n,n,+,n,n
O=C1OCCN1C(=O)[C@H]1[C@H](c2ccc(Cl)cc2)C(c2ccc(F)cc2)=NN1c1ccc(Br)cc1,n,n,x,55,31,x
O=C(N/N=C/c1ccccn1)c1[nH]c2ccc([N+](=O)[O-])cc2c1-c1ccccc1,x,n,n,n,41,n
CON(C)C(=O)CC1CC(OC(=O)c2ccc([N+](=O)[O-])cc2)CN1C(=O)OC(C)(C)C (stereo not given),n,x,x,x,x,x
CCOC(=O)c1ccc(C=NO)[n+](Cc2ccccc2)c1,n,x,x,x,x,x
CCOC(=O)C1C2COc3cc(OC)ccc3C2N2C(=O)N(c3cccc(C)c3)C(=O)[C@]12C (stereo not given in full),n,x,x,x,x,x
CCCS(=O)(=O)N1CCN(Cc2ccc3c(c2)c2ccccc2n3CC)CC1,41.0,n,n,n,n,n
CC(=O)Nn1cnc2c(c1=O)C1(CCCCC1)Cc1ccccc1-2,x,n,n,n,n,n
C#CCOc1c(Cl)cc(C2C3=C(CCCC3=O)N(CC(=O)O)C3=C2C(=O)CCC3)cc1OC,x,n,n,159,n,n
Cc1nc(C)c(C(=O)N/N=C/c2cn(C)c3ccccc23)s1,x,n,n,n,34,n
Cc1cnn(-c2cc(NN=Cc3ccc(F)cc3)ncn2)c1,n,x,x,x,x,x
CC(Oc1ccc(Cl)cc1)C(=O)Nc1ccc(S(=O)(=O)Nc2nccs2)cc1 (stereo not given),n,n,n,107,n,n
COc1ccc(C2(C)NC(=O)N(CC(=O)Nc3ccc(-c4nc5ccc(C)cc5s4)cc3)C2=O)cc1 (stereo not given),n,n,n,n,n,n
CCOC(=O)N1CCC(NC(=O)c2ccc3c(c2)N=C(C)c2ccccc2S3)CC1,n,n,n,n,n,n
Cc1ccc(CN2C(CC(C)C)COCCS2(=O)=O)cc1 (stereo not given),n,x,x,x,x,x
Cc1cccc(C)c1-n1c(C)cc(/C=C2\NC(=O)NC2=O)c1C,n,n,n,n,33,n
Cc1occc1C(=O)NN=Cc1ccc2c(c1)OCO2,n,x,x,x,x,x
O=C(N/N=C/c1ccc([N+](=O)[O-])o1)c1ccccc1NS(=O)(=O)c1cccs1,x,n,n,n,32,n
COc1ccc2nc(-c3cccc(N)c3)[nH]c2c1,x,n,n,177,n,n
COc1ccc(/C(C)=N/N2C(=O)c3ccccc3NC2c2ccc(O)c(OC)c2)cc1 (stereo not given),x,n,n,n,35,n
SMILES,Mtb hypoxia rep,FadD28 binding,UGM FP inh,FBA Mtb inh,GDH-TPI counter,Rv3671c inh
CC(=O)Nc1ccc(NC(=O)CC(C)=NNC(N)=S)cc1,n,x,x,x,x,x
CCOc1ccc2c(CC)cc(=O)oc2c1OCC,n,n,n,n,n,n
CC(C)C[C@H]1CNC(=S)N1CC1CCCN1C[C@H](Cc1ccccc1)N1C[C@H](Cc2ccc(O)cc2)N(CC2CCCCCC2)C1=S (stereo not given in full),x,n,x,n,32,x
CCSc1ccc(C(=O)NCC(=O)O)cc1,n,n,n,n,n,n
Cn1c(=NN=Cc2ccccc2OCCO)sc2ccccc21,x,n,x,n,32,x
O=C(O)c1ccc(N=Nc2c(O)[nH]c3ccccc23)cc1,x,n,n,n,35,n
CC1CN(C(C)CO)C(=O)c2cccc(NC(=O)Nc3ccc(C(F)(F)F)cc3)c2OC1CN(C)S(=O)(=O)c1cn(C)cn1 (stereo not given),n,x,x,x,x,x
CCCN1C(=O)C(=NOCC(=O)Nc2ccc(C(C)C)cc2)c2ccccc21,n,x,x,x,x,x
Nc1c(C(=O)NCc2ccco2)c2nc3ccccc3nc2n1CCc1ccccc1F,n,n,n,70.3,n,n
CCC(=NNc1ccc(Cl)cc1)c1cnnc(SC)n1,n,x,x,x,x,x
CC(=O)C1C2c3ccccc3OC1(C)N=c1sc(=Cc3cnn(C)c3)c(=O)n12 (stereo not given),n,x,x,x,x,x
